{
  "source": "PubChem BioAssay (Tox21)",
  "note": "Inconclusive results are not listed. Entries that show only a call come without a potency. Activity calls are given as the source filed them. Calls follow the shape of the dose curve; as a rule, active = well fitted cell-killing curve with a large enough effect in the repeat runs; inconclusive = weak or mixed curves; inactive = flat fitted curve, though single readings scatter. Potency is read from the fitted curve at half-maximal effect.",
  "data": [
    {"assay": "qHTS RealTime-Glo MT Cell Viability Assay in HepG2 cells - 8 hour (AID 1224873); also: nearly all actives have a fitted effect of over 55% in size", "conditions": "RealTime-Glo luminescence; series mostly up to 76.8 µM", "description": "National Center for Advancing Translational Sciences [NCATS]\nNIH Chemical Genomics Center [NCGC]\nU.S. Environmental Protection Agency [EPA]\nNational Institutes of Environmental Health Sciences [NIEHS]\nNational Toxicology Program [NTP]\nU.S. Food and Drug Administration [FDA]\nMeasure of cell viability is critical in the cell-base assay. Analysis of cell viability is necessary for the characterization of cell responses to cytotoxic drugs and environmental stress. A RealTime-Glo MT Cell Viability Assay to monitor cell viability in real time of continues cell culture during 40 hours of compound treatment was used to screen Tox21 10K library compounds in HepG2 cells. The RealTime-Glo MT Cell Viability Assay is a nonlytic, homogeneous, bioluminescent method to measure cell viability in real time using a simple, plate-based method. The assay involves adding NanoLuc luciferase and a cell-permeant prosubstrate to cells in culture. Viable cells reduce the proprietary prosubstrate to generate a substrate for NanoLuc luciferase. This substrate diffuses from cells into the surrounding culture medium, where it is rapidly used by the NanoLuc Enzyme to produce a luminescent signal. The signal correlates with the number of viable cells, making the assay well suited for cytotoxicity studies.\nTox21 Assay Protocol Summary:\nThe mixture of HepG2 cell suspension and reagents were dispensed at 600cells/6 ul/well in 1536-well tissue culture treated black solid bottom plates using a Multidrop dispenser. After the assay plates were incubated at a 37 C/5% CO2 incubator for 5 hours, 23 nL of compounds dissolved in DMSO, positive and negative controls was transferred to the assay plate by a pintool work station. The plates were incubated at 37 C for 40 hours. The luminescence intensity were measured at 0h, 8h, 16h, 24h, 32h and 40h time points using ViewLux plate reader during compound treatment.", "values": [
      {"smiles": "c1ccc2c(c1)[nH]c1cnccc12", "Potency": "inactive"},
      {"smiles": "[Cd+2].[Cl-].[Cl-]", "Potency": "inactive"},
      {"smiles": "Fc1ccc(Oc2ccnc3cc(Cl)cc(Cl)c23)cc1", "Potency": "inactive"},
      {"smiles": "c1ccc2cc3c(cc2c1)-c1cccc2cccc-3c12", "Potency": "inactive"},
      {"smiles": "Oc1ccc2ccc3cccc4ccc1c2c34", "Potency": "43.6 µM (active)"},
      {"smiles": "C1CCC2CCCCC2C1", "note": "(stereo not given)", "Potency": "inactive"},
      {"smiles": "CC(=O)[O-].CC(=O)[O-].O.O.[Cd+2]", "Potency": "inactive"},
      {"smiles": "CC(=O)c1ccc(-c2ccccc2)cc1", "Potency": "inactive"},
      {"smiles": "CC(C)(O)c1cnn2c(-c3ccc(F)c(-c4c(F)cccc4C#N)c3)cnc2n1", "Potency": "inactive"},
      {"smiles": "C[C@@H](Oc1ccc(Cl)cc1Cl)C(=O)O", "Potency": "inactive"},
      {"smiles": "COP(N)(=S)OC", "Potency": "inactive"},
      {"smiles": "NC(=O)c1ccc(N)nc1", "Potency": "inactive"},
      {"smiles": "C[C@]12CC[C@H](O)C[C@H]1CC[C@@H]1[C@@H]2C[C@@H](O)[C@]2(C)[C@@H](C3=CC(=O)OC3)CC[C@]12O", "Potency": "inactive"},
      {"smiles": "CCCCCCCCCC[N+](C)(C)CCCCCCCCCC", "Potency": "19.5 µM (active)"},
      {"smiles": "C=CC(=O)OCC(COC(=O)C=C)(COC(=O)C=C)COC(=O)C=C", "Potency": "3.09 µM (active)"},
      {"smiles": "CCCCCCCCCBr", "Potency": "inactive"},
      {"smiles": "COC(=O)N(C(=O)N1COC2(C(=O)OC)Cc3cc(Cl)ccc3C2=N1)c1ccc(OC(F)(F)F)cc1", "note": "(stereo not given)", "Potency": "inactive"},
      {"smiles": "C[C@]12CC[C@@H]3c4ccc(OC(=O)N(CCCl)CCCl)cc4CC[C@H]3[C@@H]1CC[C@@H]2O", "Potency": "inactive"},
      {"smiles": "OC(c1ccc(Cl)cc1)(c1ccc(Cl)cc1)C(Cl)(Cl)Cl", "Potency": "inactive"},
      {"smiles": "ClC(Cl)=C(c1ccc(Cl)cc1)c1ccc(Cl)cc1", "Potency": "inactive"},
      {"smiles": "CC(=O)/C=C/c1ccc2c(c1)OCO2", "Potency": "inactive"},
      {"smiles": "Cl/C=C\\CCl", "Potency": "inactive"},
      {"smiles": "CC(C)CC(C)Nc1ccc(Nc2ccccc2)cc1", "note": "(stereo not given)", "Potency": "42.9 µM (active)"},
      {"smiles": "CCOP(=S)(OCC)SCCS(=O)(=O)CC", "Potency": "inactive"},
      {"smiles": "Clc1ccc(-c2ccc(Cl)c(Cl)c2Cl)c(Cl)c1Cl", "Potency": "inactive"},
      {"smiles": "O=C1C=CC(=O)c2ccccc21", "Potency": "17.4 µM (active)"},
      {"smiles": "Nc1ccccc1C(=O)OC/C=C/c1ccccc1", "Potency": "inactive"},
      {"smiles": "C[C@]12Cc3nonc3C[C@@H]1CC[C@@H]1[C@@H]2CC[C@@]2(C)[C@H]1CC[C@]2(C)O", "Potency": "inactive"},
      {"smiles": "c1ccc(OCC2CO2)cc1", "note": "(stereo not given)", "Potency": "inactive"},
      {"smiles": "ClCCN1CCOCC1", "Potency": "inactive"},
      {"smiles": "CC(C)(C)OO", "Potency": "inactive"},
      {"smiles": "O=C1c2ccccc2C(=O)C1C(=O)C(c1ccccc1)c1ccc(Cl)cc1", "note": "(stereo not given)", "Potency": "inactive"},
      {"smiles": "c1ccc2c(c1)OCC(C1=NCCN1)O2", "note": "(stereo not given)", "Potency": "inactive"},
      {"smiles": "O=C/C(Cl)=C(/Cl)C(=O)O", "Potency": "inactive"},
      {"smiles": "O=C(NC(=O)c1c(F)cccc1F)Nc1cc(Cl)c(OC(F)(F)C(F)F)c(Cl)c1", "Potency": "inactive"},
      {"smiles": "CC(C)CCCCCOC(=O)c1ccccc1C(=O)OCCCCCC(C)C", "Potency": "inactive"},
      {"smiles": "CC(=O)[O-].[Tl+]", "Potency": "inactive"},
      {"smiles": "CCc1cc(C)cc(CC)c1-c1c(OC(=O)C(C)(C)C)n2n(c1=O)CCOCC2", "Potency": "inactive"},
      {"smiles": "CC(Cc1ccc(C(C)(C)C)cc1)CN1C[C@@H](C)O[C@@H](C)C1", "note": "(stereo not given in full)", "Potency": "inactive"},
      {"smiles": "[CH3][Hg][Cl]", "Potency": "15.5 µM (active)"}
    ]}
  ]
}
